35 compounds from PubChem BioAssay (EPA / NIEHS) can be followed below.

“And” between values parts separate entries of the source, which are not always exact repeats. Equal values may be shown once. A structure can be active in one record and inactive in another. The source made the active and inactive calls. How the source made its calls: active means hit-call score of the fitted dose curve at least 0.9, where 1 is the maximum; inactive means score below 0.9.

Read-out in the assay: CD69, CD69 (gene 969)
The assay can be described thus: BSK_IMphg_CD69: BioMAP Diversity Plus: IMphg Assay for CD69 Biomarker Activity (AID 2284257). Particulars: primary human endothelial cells with macrophages. The method, then: BSK_IMphg is a cell-based, multiplexed-readout assay that uses venular endothelial cells and macrophages, a human vascular primary cell, with measurements taken at 24 hours after chemical dosing in a microplate: 96-well plate.BSK_IMphg_CD69 is an assay component measured in the BSK_IMphg assay. It measures CD69 antibody related to regulation of gene expression using ELISA technology.Data from the assay component BSK_IMphg_CD69 was analyzed at the endpoint, BSK_IMphg_CD69, in the positive analysis fitting direction relative to DMSO as the negative control and baseline of activity. Using a type of binding reporter, gain or loss-of-signal activity can be used to understand protein changes. To generalize the intended target to other relatable targets, this assay endpoint is annotated to the 'cytokine' intended target family, where the subfamily is 'inflammatory factor'.
The levels of cell surface (or secreted, indicated by the prefix "s") biomarker endpoints were measured by ELISA. Overt cytotoxicity to cells in confluent adherent cultures (all systems other than the BT system) was assessed by measuring total protein levels using sulforhodamine B (SRB) staining in parallel cultures at the time of biomarker measurements, indicated as SRB endpoints. For proliferation assays for adherent cell types, individual cell types are cultured at sub-confluence and relative cell numbers quantified by SRB staining at time points optimized for each system (48 h: 3C and CASM3C systems; 72 h: BT and HDF3CGF systems; 96 h: SAg system). SRB was performed by staining cells with 0.1% SRB after fixation with 10% TCA and reading wells at 560 nm.Viability and proliferation of PBMC (T cells) was quantified by Alamar Blue reduction for the SAg and BT systems. For PBMC viability (referred to as PBMC Cytotoxicity within the assay endpoint names), cells were plated (75,000/well in a 96-well plate) and then chemical samples added for 1 h before addition of activators, SEB and TSST-1 (20 ng/mL final concentration each). Cells were incubated for 90 h. Then, Alamar Blue (20 uL/well) (Invitrogen, Cat DAL1100) was added for 6 h, and the plates were read with a fluorescence microplate reader at 546/580 nm (excitation/emission). For PBMC proliferation, cells were plated and activated as above but incubated for only 16 h prior to addition of Alamar Blue. Plates were read after 6 h.
Take `O=C(CC(=O)C(F)(F)C(F)(F)F)C(F)(F)F`: the result was inactive.

As a reminder, the AC50 is the midpoint of the concentration-response curve, whichever way the signal moves. As for `FC(F)(F)C(F)(F)C(F)(F)N(C(F)(F)C(F)(F)C(F)(F)F)C(F)(F)C(F)(F)C(F)(F)F`, the outcome was inactive and the AC50 was 1.09 µM (active). `FC1CC(F)(F)C(F)(F)C1(F)F` (stereo not given): the result was inactive. On to `FC(F)(F)C(F)(F)CNCC(F)(F)C(F)(F)F`, for which the outcome was inactive. Consider `FC(F)(F)C(F)(F)C(F)(F)C(F)(F)C(F)(F)C(F)(F)C(F)(F)C(F)(F)CCS`, for which the result was inactive.

Take `O=P(O)(O)OCCC(F)(F)C(F)(F)C(F)(F)C(F)(F)C(F)(F)C(F)(F)F`: the outcome was inactive.

As to `O=C(O)C=C(C(F)(F)F)C(F)(F)F`, the outcome was inactive. Regarding `OCCCC(F)(F)C(F)(F)C(F)(F)C(F)(F)C(F)(F)C(F)(F)C(F)(F)F`, the AC50 was 50 µM (active) and the result was inactive. With `FC(F)(I)C(F)(F)C(F)(F)C(F)(F)I`, the result was inactive and the AC50 was 10.1 µM (active). On to `CCCCCCCCC(F)(F)C(F)(F)C(F)(F)C(F)(F)C(F)(F)C(F)(F)F`, for which the result was inactive. With `O=C(O)C(F)(F)C(F)(F)C(F)(F)C(F)(F)C(F)(F)C(F)(F)C(F)(F)C(F)(F)Cl`, the AC50 is 41.5 µM (active) and 30 µM (active). Consider `O=C(O)C(F)(F)C(F)(F)C(F)(F)C(F)(F)C(F)(F)C(F)(F)C(F)(F)C(F)(F)C(F)(F)C(F)F`, for which the AC50 was 30 µM (active) and the result was inactive.

Regarding `O=C(Cl)C(F)(F)C(F)(F)C(F)(F)C(F)(F)C(F)(F)C(F)(F)C(F)(F)C(F)(F)F`, the AC50 is 55.1 µM (active) and 33.8 µM (active) and 45.9 µM (active). With `N=C(N)C(F)(F)C(F)(F)C(F)(F)C(F)(F)C(F)(F)C(F)(F)C(F)(F)F`, the outcome was inactive. Still for that read-out and setting: the entry for `O=C(O)C(F)(F)C(F)(F)C(F)(F)C(F)(F)C(F)(F)C(F)(F)C(F)(F)C(F)(F)C(F)(F)C(F)(F)C(F)(F)C(F)(F)C(F)(F)F` is “inactive”. The same measure, in the same setting: the entry for `FC(F)(F)C(F)(F)C(F)(F)CI` is “inactive”; for `FC(F)(F)C(F)(F)C(F)(F)C(F)(F)C(F)(F)C(F)(F)C(F)(F)C(F)(F)F` it is “inactive”; for `COC(=O)CCC(F)(F)C(F)(F)C(F)(F)C(F)(F)F` it is “inactive”. The same measure, in the same setting: as for `O=S(=O)(OCC(F)F)C(F)(F)F`, the entry is “inactive”. Regarding `C=C(C)C(=O)OCCC(F)(F)C(F)(F)C(F)(F)C(F)(F)C(F)(C(F)(F)F)C(F)(F)F`, the outcome was inactive. Still for that read-out and setting: as for `C=C(C)C(=O)OCC(F)(F)C(F)(F)C(F)(F)C(F)(F)C(F)(F)C(F)(F)C(F)(F)F`, the entry is “inactive”; as for `O=C(O)C(F)(F)C(F)(F)C(F)(F)C(F)(F)F`, “inactive”. Consider `OCC(F)(F)C(F)(F)C(F)(F)C(F)(F)C(F)(F)C(F)F`, for which the result was inactive. On the same count and under the same terms, the entry for `O=C(O)C(F)(OC(F)(F)C(F)(OC(F)(F)C(F)(F)C(F)(F)F)C(F)(F)F)C(F)(F)F` (stereo not given) is “inactive”; for `O=C(O)C(F)(F)C(F)(F)F` it is “inactive”; for `FC(F)(F)C(F)(F)C(F)(F)C(F)(F)C(F)(F)CCI` it is “inactive”. On to `CCO[Si](CCC(F)(F)C(F)(F)C(F)(F)C(F)(F)C(F)(F)C(F)(F)F)(OCC)OCC`, for which the AC50 is 0.26 µM (active) and the outcome was inactive. On to `O=S(=O)(O)C(F)(F)C(F)(F)C(F)(F)C(F)(F)C(F)(F)C(F)(F)C(F)(F)F`, for which the result was inactive. As for `C=CC(=O)OCC(F)(F)C(F)(F)C(F)(F)C(F)(F)COC(=O)C=C`, the AC50 is 30 µM (active). Take `O=C(O)C(F)(F)C(F)(F)OC(F)(F)F`: the outcome was inactive.

For `FC(F)(F)C(F)(F)C(F)(F)C(F)(F)C(F)(F)C(F)(F)C(F)(F)Br`, the outcome was inactive. Still for that read-out and setting: the entry for `OCCCC(F)(F)C(F)(F)C(F)(F)F` is “inactive”; for `FC(F)(F)C(F)(F)C(F)(F)C(F)(F)C(F)(F)C(F)(F)CCS` it is “inactive”. Still for that read-out and setting: as for `Cc1ccc(S(=O)(=O)OCC(F)(F)C(F)(F)C(F)(F)C(F)(F)C(F)(F)C(F)F)cc1`, the entry is “inactive”; as for `FC(F)(F)C(F)(F)C(F)(F)C(F)(F)C(F)(F)C(F)(F)C(F)(F)I`, “inactive”.
